# Where a structure was tested more than once in an assay, its records may differ in their call. Calls of active or inactive are those of the source. Rule for the calls: active = hit-call score of the fitted dose curve at least 0.9, where 1 is the maximum; inactive = score below 0.9.
# Read-out: Interleukin 17A (IL17A), IL17A (gene 3605)
# Assay: BSK_BT_xIL17A: BioMAP Diversity Plus: BT Assay for Interleukin 17A (IL17A) Biomarker Activity (AID 2284229)
# Conditions: primary human B cells with PBMC
# Method: BSK_BT is a cell-based, multiplexed-readout assay that uses B cell and peripheral blood mononuclear cells, a human vascular primary cell co-culture, with measurements taken at 24 hours after chemical dosing in a microplate: 96-well plate.BSK_BT_xIL17A is an assay component measured in the BSK_BT assay. It measures secreted IL-17A related to regulation of gene expression using LumineX xMAP technology.Data from the assay component BSK_BT_xIL17A was analyzed at the endpoint, BSK_BT_xIL17A, in the positive analysis fitting direction relative to DMSO as the negative control and baseline of activity. Using a type of cytokine quantitation reporter, gain or loss-of-signal activity can be used to understand protein changes. To generalize the intended target to other relatable targets, this assay endpoint is annotated to the 'cytokine' intended target family, where the subfamily is 'interleukins'.
# The levels of cell surface (or secreted, indicated by the prefix "s") biomarker endpoints were measured by ELISA. Overt cytotoxicity to cells in confluent adherent cultures (all systems other than the BT system) was assessed by measuring total protein levels using sulforhodamine B (SRB) staining in parallel cultures at the time of biomarker measurements, indicated as SRB endpoints. For proliferation assays for adherent cell types, individual cell types are cultured at sub-confluence and relative cell numbers quantified by SRB staining at time points optimized for each system (48 h: 3C and CASM3C systems; 72 h: BT and HDF3CGF systems; 96 h: SAg system). SRB was performed by staining cells with 0.1% SRB after fixation with 10% TCA and reading wells at 560 nm.Viability and proliferation of PBMC (T cells) was quantified by Alamar Blue reduction for the SAg and BT systems. For PBMC viability (referred to as PBMC Cytotoxicity within the assay endpoint names), cells were plated (75,000/well in a 96-well plate) and then chemical samples added for 1 h before addition of activators, SEB and TSST-1 (20 ng/mL final concentration each). Cells were incubated for 90 h. Then, Alamar Blue (20 uL/well) (Invitrogen, Cat DAL1100) was added for 6 h, and the plates were read with a fluorescence microplate reader at 546/580 nm (excitation/emission). For PBMC proliferation, cells were plated and activated as above but incubated for only 16 h prior to addition of Alamar Blue. Plates were read after 6 h.
SMILES,outcome,AC50
O=C(O)COc1cc(Cl)c(Cl)cc1Cl,inactive,
COCC(=O)N(c1c(C)cccc1C)[C@H](C)C(=O)OC,inactive,
Cc1c([N+](=O)[O-])c(C)c([N+](=O)[O-])c(C(C)(C)C)c1[N+](=O)[O-],inactive,
Cc1ccc2nc3sc(=O)sc3nc2c1,inactive,
O=c1oc2ccccc2c(O)c1C(CC(O)c1ccc(-c2ccc(Br)cc2)cc1)c1ccccc1 (stereo not given),inactive,
CCCCCCCCCCCCN(C)C,inactive,
CCOC(=O)CC(=O)CCl,,10.5 µM (active)
[Cl][Sn]([c]1ccccc1)([c]1ccccc1)[c]1ccccc1,,0.204 µM (active)
CCOP(=O)(OCC)SCCSCC,inactive,
O=C(CCl)NCO,inactive,
C#CCOC(=O)/C=C(C)/C=C/CC(C)CCCC(C)C (stereo not given),inactive,
CC1(C)[C@H](C(=O)O[C@H](C#N)c2cccc(Oc3ccccc3)c2)[C@@H]1/C=C(\Cl)C(F)(F)F,inactive,17.1 µM (active)
O=[N+]([O-])c1ccc(Nc2ccccc2)cc1,inactive,
c1ccc2sc(SNC3CCCCC3)nc2c1,,20 µM (active)
C[C@]12CC[C@@H](O)C[C@@H]1CC[C@@H]1[C@@H]2CC[C@]2(C)C(=O)CC[C@@H]12,inactive,
CCOP(=O)(OCC)OC(=CCl)c1ccc(Cl)cc1Cl,inactive,
Cc1cccc(OP(=O)(Oc2cccc(C)c2)Oc2cccc(C)c2)c1,inactive,
OC(Cc1ccccc1Cl)(Cn1[nH]cnc1=S)C1(Cl)CC1 (stereo not given),inactive,
NC(=O)CCl,inactive,
CCC(C)(C#N)N=NC(C)(C#N)CC (stereo not given),inactive,

SMILES,outcome,AC50
O=C1C=CC(=O)c2ccccc21,,0.482 µM (active)
OC(Cc1ccccc1Cl)(Cn1cncn1)C1(Cl)CC1 (stereo not given),inactive,
O=S(=O)(c1ccc(Cl)cc1)c1cc(Cl)c(Cl)cc1Cl,inactive,
CC(C)=CC1C(C(=O)OCc2cccc(Oc3ccccc3)c2)C1(C)C (stereo not given),inactive,
Oc1ccc(Cc2ccc(O)cc2)cc1,inactive,
Cc1ccc(OP(=O)(Oc2ccc(C)cc2C)Oc2ccc(C)cc2C)c(C)c1,,20 µM (active)
Cc1cc(Cl)ccc1OC(C)C(=O)O (stereo not given),inactive,
O=S(=O)(C(Cl)(Cl)Cl)C(Cl)(Cl)Cl,,3.08 µM (active)
CC(C)N(C(=O)CCl)c1ccccc1,,5.91 µM (active)
Cc1ccccc1OP(=O)(Oc1ccccc1C)Oc1ccccc1C,,24.7 µM (active)
CCOC(=O)C(SP(=S)(OC)OC)c1ccccc1 (stereo not given),inactive,
CCN(CC)C(=O)C(Cl)=C(C)OP(=O)(OC)OC,inactive,
Cc1cc(Cl)ccc1N,inactive,
CCOP(=S)(OCC)SCS(=O)(=O)C(C)(C)C,inactive,
CC(C)(C)c1cc([N+](=O)[O-])cc(C(C)(C)C)c1O,,13.4 µM (active)
Cc1cc(C(C)(C)c2ccc(O)c(C)c2)ccc1O,inactive,
CC(C=O)Cc1ccc2c(c1)OCO2 (stereo not given),inactive,
Nc1c(Oc2ccccc2)cc(O)c2c1C(=O)c1ccccc1C2=O,inactive,
Oc1c(Br)cc(Br)cc1Br,inactive,

# Source: PubChem BioAssay (EPA / NIEHS)
